The results in this text go back to PubChem BioAssay (EPA / NIEHS).

Active and inactive are the calls of the source. The calls were made as follows: active = hit-call score of the fitted dose curve at least 0.9, where 1 is the maximum; inactive = score below 0.9.

By AC50 is commonly meant the concentration giving half of the maximal activity seen.

Read-out in this assay: Collagen III, COL3A1 (gene 1281)
The assay is described as follows: BSK_MyoF_CollagenIII: BioMAP Diversity Plus: MyoF Assay for Collagen III Biomarker Activity (AID 2284239). The conditions noted are these: primary human lung fibroblasts. On the procedure: BSK_MyoF is a cell-based, multiplexed-readout assay that uses lung fibroblasts, […], with measurements taken at 24 hours after chemical dosing in a microplate: 96-well plate.BSK_MyoF_CollagenIII is an assay component measured in the BSK_MyoF assay. It measures Collagen III antibody related to regulation of gene expression using ELISA technology.Data from the assay component BSK_MyoF_CollagenIII was analyzed at the endpoint, BSK_MyoF_CollagenIII, in the positive analysis fitting direction relative to DMSO as the negative control and baseline of activity. Using a type of binding reporter, gain or loss-of-signal activity can be used to understand protein changes. To generalize the intended target to other relatable targets, this assay endpoint is annotated to the 'cell adhesion molecules' intended target family, where the subfamily is 'collagen'.
The levels of cell surface (or secreted, indicated by the prefix "s") biomarker endpoints were measured by ELISA. Overt cytotoxicity to cells in confluent adherent cultures (all systems other than the BT system) was assessed by measuring total protein levels using sulforhodamine B (SRB) staining in parallel cultures at the time of biomarker measurements, indicated as SRB endpoints. For proliferation assays for adherent cell types, individual cell types are cultured at sub-confluence and relative cell numbers quantified by SRB staining at time points optimized for each system (48 h: 3C and CASM3C systems; 72 h: BT and HDF3CGF systems; 96 h: SAg system). SRB was performed by staining cells with 0.1% SRB after fixation with 10% TCA and reading wells at 560 nm.Viability and proliferation of PBMC (T cells) was quantified by Alamar Blue reduction for the SAg and BT systems. For PBMC viability (referred to as PBMC Cytotoxicity within the assay endpoint names), cells were plated (75,000/well in a 96-well plate) and then chemical samples added for 1 h before addition of activators, SEB and TSST-1 (20 ng/mL final concentration each). Cells were incubated for 90 h. Then, Alamar Blue (20 uL/well) (Invitrogen, Cat DAL1100) was added for 6 h, and the plates were read with a fluorescence microplate reader at 546/580 nm (excitation/emission). For PBMC proliferation, cells were plated and activated as above but incubated for only 16 h prior to addition of Alamar Blue. Plates were read after 6 h.
For the compound `CC=Cc1ccc(OCC)c(O)c1`, the outcome was inactive.
On the same count and under the same terms, under `CC(C)(N=C=O)c1cccc(C(C)(C)N=C=O)c1` stands “inactive”; under `IC(I)I`, “inactive”.
`CC(C)(C)CC(C)(C)c1ccc(OCCOCC[N+](C)(C)Cc2ccccc2)cc1`: the AC50 is 7.02 µM (active).
For `CCCCCCCCCCCCCCCC(=O)OC/C=C(C)/C=C/C=C(C)/C=C/C1=C(C)CCCC1(C)C`, the result was inactive.
Regarding `C=C(C)C(=O)OCCOCCOCCOCCOC(=O)C(=C)C`, the result was inactive.
Regarding `CC(=O)C1(C)CC2=C(CCCC2(C)C)CC1C` (stereo not drawn), the AC50 was 26 µM (active).
As to `Oc1c(Cl)cc(Cl)c(Cl)c1Cc1c(O)c(Cl)cc(Cl)c1Cl`, the half-maximal activity concentration (AC50) is 6.62 µM (active).
For `O=C1c2ccccc2C(=O)c2c(O)ccc(O)c21`, the result was inactive.
For the compound `COc1ccc(OC)c(N=Nc2c(O)ccc3ccccc23)c1`, the half-maximal activity concentration (AC50) was 10.4 µM (active).
As to `C1=CC2C3C=CC(C3)C2C1` (stereo not drawn), the outcome was inactive.
The same measure, in the same setting: under `CCCCCC(C=O)=Cc1ccccc1` stands “inactive”.
For the compound `Clc1cc(Cl)c(-c2c(Cl)c(Cl)cc(Cl)c2Cl)cc1Cl`, the AC50 is 12.4 µM (active).
`CCC(C)c1cc([N+](=O)[O-])cc([N+](=O)[O-])c1OC(=O)OC(C)C` (stereo not drawn): the half-maximal activity concentration (AC50) was 11.5 µM (active).
As to `CCN(CC)C(=O)N(CC)CC`, the outcome was inactive.
In the case of `O=C1OC2(c3ccccc31)c1ccc(O)c(Br)c1Oc1c2ccc(O)c1Br`, the AC50 was 20 µM (active).
`CN(c1nccc(=O)[nH]1)C1CCN(c2nc3ccccc3n2Cc2ccc(F)cc2)CC1`: the result was inactive.
Same read-out and setting: to `CSCCC=O` belongs “inactive”.
`CN(C)C(=O)Nc1ccc(Oc2ccc(Cl)cc2)cc1`: the outcome was inactive.
As to `CCCCN(CCCC)C(=O)N(CCCC)CCCC`, the half-maximal activity concentration (AC50) is 8.12 µM (active).
Take `C=C(C)C(=O)OCCOCCOCCOC(=O)C(=C)C`: the result was inactive.
Same read-out and setting: to `CC(C=O)Cc1ccc(C(C)(C)C)cc1` (stereo not drawn) belongs “inactive”; to `Cc1cc(CCC(=O)OCCOCCOCCOC(=O)CCc2cc(C)c(O)c(C(C)(C)C)c2)cc(C(C)(C)C)c1O`, “inactive”; to `CS(=O)(=O)c1ccc(C2=C(c3ccccc3)C(=O)OC2)cc1`, “inactive”.
Take `c1ccc2cc(Nc3ccc(Nc4ccc5ccccc5c4)cc3)ccc2c1`: the half-maximal activity concentration (AC50) was 4.82 µM (active).
Turning to `O=C1OC[C@H](Cc2cccc(O)c2)[C@H]1Cc1cccc(O)c1`, the result was inactive.
On to `c1ccc(CCc2ccccc2)cc1`, for which the AC50 is 26.9 µM (active).
`COc1cc(Cl)c(OC)cc1N`: the outcome was inactive.
Regarding `c1ccc(Oc2ccccc2)cc1`, the outcome was inactive.
On to `CC(=O)Nc1ccc(C(=O)CCl)cc1`, for which the AC50 is 20 µM (active).
Turning to `CN(C)C(=S)SC(=S)N(C)C`, the concentration at half-maximal activity (AC50) is 19.9 µM (active).
Same read-out and setting: to `CC1(C)C2=CCCC(C)(C)[C@]23CC[C@H]1C3` belongs 39 µM (active).
`CC(=O)c1c(C)c([N+](=O)[O-])c(C(C)(C)C)c([N+](=O)[O-])c1C`: the result was inactive.
For the compound `C=C(C)C(=O)OCC(CC)(COC(=O)C(=C)C)COC(=O)C(=C)C`, the AC50 is 29.3 µM (active).
For `C=C(C)[C@H]1CC=C(C)C(=O)C1`, the outcome was inactive.
As for `C[C@@H]1CCN(C(=O)[C@H](CCCN=C(N)N)NS(=O)(=O)c2cccc3c2NC[C@H](C)C3)[C@@H](C(=O)O)C1`, the result was inactive.
With `COc1ccc(CCN2CCC(Nc3nc4ccccc4n3Cc3ccc(F)cc3)CC2)cc1`, the AC50 is 6.52 µM (active).
For the compound `CCCCOC(=O)CCCCCCCC(=O)OCCCC`, the result was inactive.
